# Test results from publication PMC11062922 (Nature Chemical Biology, 2023).
# Legend:
# Design in all cases: species or system human, MV4-11 + K-562 + COLO205 + SK-N-BE2 + OVCAR-8
# [1] = system: IARS; conditions: read-out: apparent Kd; compound concentrations: 100 nM and 1000 nM (sheet 'Samples'), CATDS: 0.121118103418118; n = 1
# [2] = system: HMOX2; conditions: read-out: apparent Kd; compound concentrations:100 nM and 1000 nM (sheet 'Samples'); n = 1
# [3] = system: HSP90AA1; conditions: read-out: apparent Kd; compound concentrations: 100 nM and 1000 nM (sheet 'Samples'), CATDS: 6.9109754816413196E-2; n = 1
# [4] = system: HSPE1; conditions: read-out: apparent Kd; compound concentrations: 100 nM and 1000 nM (sheet 'Samples'), CATDS: 0.293798637885134; n = 1
# [5] = system: PGK1; conditions: read-out: apparent Kd; compound concentrations: 100 nM and 1000 nM (sheet 'Samples'), CATDS: 0.39771264362053399; n = 1
# [6] = system: IGF1R; conditions: read-out: apparent Kd; compound concentrations: 100 nM and 1000 nM (sheet 'Samples'), CATDS: 4.98725467652835E-2; n = 1
# [7] = system: INSR; conditions: read-out: apparent Kd; compound concentrations: 100 nM and 1000 nM (sheet 'Samples'), CATDS: 5.9878421296946899E-2; n = 1
# [8] = system: CAMK2G; conditions: read-out: apparent Kd; compound concentrations:100 nM and 1000 nM (sheet 'Samples'); n = 1
# [9] = system: PRKG1; conditions: read-out: apparent Kd; compound concentrations:100 nM and 1000 nM (sheet 'Samples'); n = 1
# [10] = system: PRKX; conditions: read-out: apparent Kd; compound concentrations:100 nM and 1000 nM (sheet 'Samples'); n = 1
# [11] = system: ROCK2; conditions: read-out: apparent Kd; compound concentrations:100 nM and 1000 nM (sheet 'Samples'); n = 1
# [12] = system: AGPS; conditions: read-out: apparent Kd; compound concentrations:100 nM and 1000 nM (sheet 'Samples'); n = 1
# [13] = system: RAB6A;RAB6B; conditions: read-out: apparent Kd; compound concentrations: 100 nM and 1000 nM (sheet 'Samples'), CATDS: 6.2517900726017095E-2; n = 1
# [14] = system: CDC42BPG; conditions: read-out: apparent Kd; compound concentrations: 100 nM and 1000 nM (sheet 'Samples'), CATDS: 6.5617212110221396E-2; n = 1
# [15] = system: GRAMD1A; conditions: read-out: apparent Kd; compound concentrations: 100 nM and 1000 nM (sheet 'Samples'), CATDS: 4.7101579015389999E-2; n = 1
# [16] = system: MAP4K4; conditions: read-out: apparent Kd; compound concentrations: 100 nM and 1000 nM (sheet 'Samples'), CATDS: 5.45482325953821E-2; n = 1
smiles,measurement,setting,value
CS(=O)(=O)c1ccc(-c2nc3n(c2-c2ccncc2)CCC3)cc1 [SKF-105942],potency estimated from few doses,[1],1.9 µM
Nc1c(C(=O)c2ccccc2)cnn1-c1ccc(F)cc1 [RO1151246-000],potency estimated from few doses,[2],2.21 µM
Cc1[nH]nc2c1N=C(c1ccccc1Cl)c1cc([N+](=O)[O-])ccc1N2 [RO0274406-000],potency estimated from few doses,[3],1.38 µM
same,potency estimated from few doses,[4],0.0607 µM
same,potency estimated from few doses,[5],0.0377 µM
COc1cc(N2CCN(C(C)C)CC2)ccc1Nc1nc(Nc2cccc(F)c2C(=O)O)c2cc[nH]c2n1 [GSK1819799A],potency estimated from few doses,[6],1.27 µM
same,potency estimated from few doses,[7],0.816 µM
Cl.Oc1ccc2ncnc(Nc3ccc(OCc4ccccc4)cc3)c2c1 [GI262866A],potency estimated from few doses,[8],0.385 µM
COc1ccc(C2=NC(c3ccc(Cl)cc3F)C(C(=O)Nc3ccc4[nH]ncc4c3)=C(C)N2)cn1.O=C(O)C(F)(F)F (stereo not shown) [GSK534913A],potency estimated from few doses,[9],0.825 µM
same,potency estimated from few doses,[10],0.758 µM
same,potency estimated from few doses,[11],0.131 µM
COc1ccc(COc2ccc(Cc3cnc(N)nc3N)cc2OC)cc1 [GW632580X],potency estimated from few doses,[12],1.65 µM
Fc1cccc(COc2ccc(Nc3ncncc3C#Cc3ccccc3)cc2Cl)c1 [GW651576X],potency estimated from few doses,[13],1.16 µM
COc1ccc(-c2nn3ncccc3c2-c2ccnc(Nc3ccc4c(c3)OCCO4)n2)cc1 [GW827106X],potency estimated from few doses,[14],0.834 µM
same,potency estimated from few doses,[15],1.73 µM
same,potency estimated from few doses,[16],1.22 µM
